Structures are written as SMILES. Results filed as inconclusive are left out. Active and inactive are the calls of the source. Calls come from the whole dose curve.

Vitamin D3 receptor (Homo sapiens), sequence (P11473 whole entry, looked up): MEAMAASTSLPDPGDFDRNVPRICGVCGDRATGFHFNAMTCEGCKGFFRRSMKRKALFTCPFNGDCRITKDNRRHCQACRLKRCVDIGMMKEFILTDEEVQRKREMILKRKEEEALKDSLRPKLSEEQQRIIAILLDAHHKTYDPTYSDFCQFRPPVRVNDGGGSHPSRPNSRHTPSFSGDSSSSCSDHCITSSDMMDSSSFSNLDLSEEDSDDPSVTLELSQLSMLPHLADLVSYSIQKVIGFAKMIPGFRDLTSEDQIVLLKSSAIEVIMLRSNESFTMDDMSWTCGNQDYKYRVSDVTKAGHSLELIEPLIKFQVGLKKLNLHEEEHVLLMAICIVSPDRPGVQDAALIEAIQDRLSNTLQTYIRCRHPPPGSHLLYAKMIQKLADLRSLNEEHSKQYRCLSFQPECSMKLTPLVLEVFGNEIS

The test concerns the target Vitamin D3 receptor (Homo sapiens) (UniProt P11473). In words: qHTS assay for small molecule antagonists of vitamin D receptor signaling (AID 588541).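 Note: receptor activated by calcitriol during compound treatment.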 Particulars: HEK293T VDR-UAS-bla, beta-lactamase ratio, antagonist mode; series mostly up to 76.7 µM. From the text: NIH Chemical Genomics Center [NCGC]
U.S. Environmental Protection Agency [EPA]
National Institutes of Environmental Health Sciences [NIEHS]
National Toxicology Program [NTP]
The Vitamin D receptor (VDR) is a member of nuclear hormone receptor superfamily and it plays a critical role in calcium homeostasis and bone metabolism. It plays a role in inducing cell differentiation, inhibiting cell growth and in thrombogenicity. So, VDR that mediates these effects represents a pharmacological target in prevention and treatment of hyperproliferative malignancies, such as cancer and psoriasis, cardiovascular, immunological, inflammatory and renal diseases etc.
NCGC Assay Protocol Summary
Using a beta-lactamase reporter-gene under control of Vitamin D receptor (VDR) response element, a cell-based assay [GeneBLAzer (VDR -UAS-bla assay developed by Invitrogen] was used to measure VDR ligands signaling. GeneBLAzer VDR -UAS-bla HEK293T cells were used with assay medium containing 2% charcoal-stripped FBS. The assay was performed in clear bottom black Greiner 1536-well plates. Library compounds were measured for their ability to inhibit the reporter gene activity. Compounds were screened in a titration series in 1536-well format. The fluorescence intensity (405 nm excitation, 460/530 nm emission) was measured using an EnVision plate reader. Data was normalized relative to 1-alpha,25-Dihydroxy vitaminD3 control (50 nM, 100%) and DMSO only wells (basal, 0%). Concentration-response titration points for each compound were fitted to the Hill equation yielding concentrations of half-maximal inhibition (IC50) and maximal response (efficacy) values.
qHTS protocol for VDR beta-lactamase assay in antagonist mode
[Step] [Parameter] [Value] [Description]
1. Reagent; 5 uL; 2000 cells/well
2. Incubation; 37 C for 5 hrs
4. Controls (DMSO); 23 nL,
5. Agonist (Stimulator); 1uL; 1-alpha,25-Dihydroxy vitaminD3 at 50 nM and 3 nM final concentrations
6. Incubation; 37 C for 16 hrs
7. Detection reagent; 1 uL of CCF4-dye
8. Incubation; RT for 2 hrs
9. Detection; Fluorescence; Envision plate reader
For the compound `CC(O)CN(CCN(CC(C)O)CC(C)O)CC(C)O` (stereo not drawn), the result was inactive.
As for `CN(C)CCC=C1c2ccccc2CCc2ccccc21`, the result was inactive.
With `CC(O)COc1ccccc1` (stereo not drawn), the result was inactive.
As for `NCCNCCNCCN`, the result was inactive.
With `[Cl][In]([Cl])[Cl]`, the result was inactive.
With `CCCCOC(=O)c1ccc(O)cc1`, the outcome was inactive.
As to `O=S(=O)(O)NC1CCCCC1`, the outcome was inactive.
Take `CCCCCCCCCCCCOS(=O)(=O)O`: the result was inactive.
In the case of `CNC(=O)Oc1ccc2c(c1)[C@]1(C)CCN(C)[C@@H]1N2C`, the result was inactive.
Consider `NC(=O)N/N=C/c1ccc([N+](=O)[O-])o1`, for which the outcome was inactive.
On to `CC1=C(/C=C/C(C)=C/C=C/C(C)=C/C(=O)O)C(C)(C)CCC1`, for which the outcome was inactive.
Regarding `CN(C)CCCN1c2ccccc2Sc2ccc(Cl)cc21`, the outcome was inactive.
Turning to `CCCCC(CC)COC(=O)c1ccccc1O` (stereo not drawn), the outcome was inactive.
Turning to `NC(=O)c1ncn([C@@H]2O[C@H](CO)[C@@H](O)[C@H]2O)n1`, the result was inactive.
To `NCCNCCNCCNCCN` belongs “inactive”; to `Nc1ccc(S(=O)(=O)Nc2nccs2)cc1`, “inactive”.
Regarding `COc1ccccc1O`, the result was inactive.
For `Cc1cccc(Nc2cc(Cl)nc(SCC(=O)O)n2)c1C`, the outcome was inactive.
On to `CC12CCC(CC1)C(C)(C)O2`, for which the outcome was inactive.
To `CC1(C)[C@@H]2CC[C@@]1(C)C(=O)C2` belongs “inactive”; to `Oc1cccc(O)c1`, “inactive”.
`CN(C)CCOC(C)(c1ccccc1)c1ccccn1` (stereo not drawn): the result was inactive.
As to `Cc1cc(CC(=O)O)n(C)c1C(=O)c1ccc(Cl)cc1`, the result was inactive.

The record behind these values is PubChem BioAssay (NCATS).
